# Assay results taken from PubChem BioAssay (NCI).
# Compounds without any hit were thinned out: in the full panel of roughly 83,000, 20% have a hit.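 How to read the values: 0–100, growth inhibition (40 = 60% inhibited); 0, no net growth; -100 to 0, cell death (-40 = 40% of starting cells died; -100 = all dead).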 Activity calls are given as the source filed them.
# Tested on: MOLT-4 leukemia
# Test: NCI-60 one-dose screen, 48 h (100 = growth as untreated, 0 = no growth, -100 = all killed)
# Settings: 10 µM unless noted
# Method: Growth inhibition of the MOLT-4 human tumor cell line is measured as a screen for anti-cancer activity. Cells are grown in 96 well plates and exposed to the test compound for 48 hours. Compounds are tested at a single concentration, which is 10^-5 M for most compounds. The reported endpoint is percent growth (GI% or GIPRCNT), where numbers from 0 - 100% represent growth inhibition, and numbers from -100% - 0 represent cell death. For example, a value of 40 represents 60% growth inhibition. A value of 0 means no net growth occurred over the course of the experiment. A value of -40 indicates 40% of cells at the beginning of the experiment died by the end of the experiment. A value of -100 means all cells are dead at the end of the experiment.
# NCI-60 Human Tumor Cell Lines Screen was performed using the standard one-dose NCI protocol, which is described in more detail at https://dtp.cancer.gov/discovery_development/nci-60/default.htm.
# Compounds with GIPRCNT values below 10 were considered active. Activity score was based on GIPRCNT using the following formula: […]
# Score is 0 for GIPRCNT values of 100 or above, 50 for GIPRCNT values of 0, and 100 for GIPRCNT values of -100.
row,Structure (SMILES),growth
1,C[C@]12CC[C@@H]3c4cc(OC(F)F)c(O)cc4CC[C@H]3[C@@H]1CC[C@@H]2OS(N)(=O)=O,25.3% (inactive)
2,O=c1c2cc(F)ccc2sc2c(NCCN3CCCCC3)nc3ccccc3c12,27.5% (inactive)
3,C[C@H](NC(=O)[C@@H]1CSSC[C@@H](NC(=O)c2nc3ccccc3cc2O)C(=O)NCC(=O)N1C)c1ccccc1,-8.45% (active)
4,COc1cc(/C=N/Nc2ncc(-c3cc4cc5c(cc4o3)OCO5)s2)cc(OC)c1OC,18.6% (inactive)
5,CC(CN1CCCCC1)C(=O)c1ccccc1 (stereo not given),106% (inactive)
6,COc1ccc2[nH]c(O)c(C(=Nc3ccc(N(C)C(=O)CN4CCN(C)CC4)cc3)c3ccccc3)c2c1,14.6% (inactive)
7,O=C(O)CN1C(=O)CCC1=O,114% (inactive)
8,O=C1OC(c2nc3ccccc3s2)=C/C1=C\c1ccc(O)cc1,102% (inactive)
9,COc1cc(/C=N/NC(=O)Cn2c(C(C)C)nc3ccccc32)ccc1O,93.6% (inactive)
10,COc1ccccc1NC(=O)N/C(N)=N/c1nc2ccccc2s1,15.4% (inactive)
11,O=c1c2c3c(sc2nc(N/N=C/c2ccc(Br)cc2)n1Cc1ccccc1)CCCC3,40.8% (inactive)
12,Cc1cc(=O)[nH]c(N=Nc2c(O)[nH]c3ccccc23)n1,109% (inactive)
13,Nc1nc(N)c2c(n1)NC(c1ccccc1)C1CCc3ccccc3C1=N2 (stereo not given),15.1% (inactive)
14,C[C@H]1[C@H]2[C@H]3CC[C@@H]4[C@@]5(C)C/C(=C/c6cccnc6)C(=O)C(C)(C)[C@@H]5CC[C@@]4(C)[C@]3(C)CC[C@]23CO[C@]1(C)[C@@H](C(=O)/C=C\c1cccnc1)C3,16.7% (inactive)
15,O=C(CCc1nnc(CN(c2ccccc2)c2ccccc2)o1)c1nc2ccccc2[nH]1,55.7% (inactive)
16,COC(=O)c1ccc(C2Nc3ccc(S(=O)(=O)Nc4ccc(C)c(C)c4)cc3C3OCCC23)cc1 (stereo not given),60.6% (inactive)
17,O=C1N=c2cc3c(cc2=C/C1=C/c1sc(=S)n(CCc2ccc(O)cc2)c1O)OCCO3,21.5% (inactive)
18,Cc1ccc(/C=C2\C(=O)N(C)c3ccc(S(=O)(=O)Nc4ccc(C(C)(C)C)cc4)cc32)s1,78.2% (inactive)
19,CCOC(=O)c1c2c(n3ccc(NC(=O)OC(C)(C)C)cc13)C(=O)c1ncccc1C2=O,7.38% (active)
20,COc1ccc(-c2nc(SCCC(C)C)nc(N/N=C\c3ccccc3O)c2C#N)cc1,90.2% (inactive)

row,Structure (SMILES),growth
1,COc1ccc2c(c1)O/C(=C\c1cccc(OCC(=O)Nc3nc(C)c(C)s3)c1)C2=O,19.2% (inactive)
2,COc1cc(C2CC(c3cc(OC)c(OCCCOc4ccc(-n5c(/C=C/c6ccccc6)nc6ccccc6c5=O)cc4)c(OC)c3)=NO2)cc(OC)c1OC (stereo not given),86% (inactive)
3,c1ccc2cc3nc4cc5ccccc5cc4nc3cc2c1,109% (inactive)
4,N#Cc1c(-c2cccc(Cl)c2)cc(-c2cccc(Cl)c2)[nH]c1=O,54.1% (inactive)
5,NC(=S)N/N=C/Cc1ccccc1,78.7% (inactive)
6,O=C(Nc1ccccc1-c1nc2ccccc2c(=O)[nH]1)c1cc2ccccc2[nH]1,95.6% (inactive)
7,COc1ccc(N=Nc2ccc(O)c(=O)cc2)cc1,-18.4% (active)
8,CN(C)c1ccc(/C=C/C(=O)c2cccc(Nc3nc(Nc4ccccc4)nc(Nc4ccccc4)n3)c2)cc1,80.6% (inactive)
9,COC(=O)c1c2c(c(C)[n+]([O-])c1C)C(=O)C(NCc1ccc(F)cc1)=CC2=O,-19.6% (active)
10,NC(=O)c1ccc[n+]([C@@H]2O[C@H](COP(=O)([O-])OP(=O)(O)OC[C@H]3O[C@@H](n4cnc5c(N)ncnc54)[C@H](O)[C@@H]3O)[C@@H](O)[C@H]2O)c1,108% (inactive)
11,Cn1c(I)c(C#C[Si](C)(C)C)c(=O)n(C(=O)c2ccccc2)c1=O,-69.9% (active)
12,C[C@@]1(CCC#N)[C@H]2CC[C@@H]3[C@H]4[C@H](C(=O)/C=C/c5cccnc5)CC[C@]4(C#N)CC[C@@]3(C)[C@]2(C)CC[C@H]1C(=O)/C=C/c1cccnc1,11.7% (inactive)
13,CCCCCCCCCOc1c(OC)cc(C2CC(=O)Nc3c2c(C)nn3-c2nc3ccccc3[nH]2)cc1OC (stereo not given),11.2% (inactive)
14,O=S(=O)(O)c1ccc(N/N=C/c2ccccc2Cl)cc1,103% (inactive)
15,CCc1ccccc1-n1c(N)c(C#N)c(-c2ccc(N(C)C)cc2)c(C#N)c1=O,117% (inactive)
16,COc1cc(CCC[P+](c2ccccc2)(c2ccccc2)c2ccccc2)cc2c1OCO2,53.5% (inactive)
17,O=C(COc1ccc(/C=C2\Oc3ccccc3C2=O)cc1)Nc1nc2c(s1)CCCC2,-64.3% (active)
18,COc1ccc(-c2c(N)n[nH]c2-c2ccc(Cl)cc2O)cc1OC,107% (inactive)
19,COc1ccc(C(=O)Nn2c(NCC(=O)N3c4ccccc4Sc4ccccc43)nnc2-c2ccc(O)cc2)cc1,110% (inactive)
20,CN(C)CCCn1c(=O)c2ccccc2c2ccccc21,51.6% (inactive)
